PubChem BioAssay (NCI)
Compounds without any hit were thinned out: in the full panel of roughly 83,000, 20% have a hit.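 Values shown are percent growth following 48 h exposure of cells in 96-well plates to a single concentration of compound; below 10 was considered active.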 The source made the active and inactive calls.

Assays:
Experiment in all cases: NCI-60 one-dose screen, 48 h (100 = growth as untreated, 0 = no growth, -100 = all killed)
Conditions in all cases: 10 µM unless noted
[1] = tested on: RPMI-8226 leukemia
[2] = tested on: OVCAR-8 ovarian
[3] = tested on: OVCAR-5 ovarian
[4] = tested on: OVCAR-4 ovarian
[5] = tested on: SK-OV-3 ovarian
[6] = tested on: IGROV1 ovarian
[7] = tested on: OVCAR-3 ovarian
[8] = tested on: HS 578T breast
[9] = tested on: NCI/ADR-RES ovarian
[10] = tested on: T-47D breast
[11] = tested on: BT-549 breast
[12] = tested on: MDA-MB-435 melanoma
[13] = tested on: SW-620 colon
[14] = tested on: MCF7 breast
[15] = tested on: HCT-116 colon
[16] = tested on: HCC-2998 colon
[17] = tested on: KM12 colon
[18] = tested on: SR leukemia

Measured: growth

COc1cc(C2C3=C(COC3=O)N(CCO)c3cc4c(cc32)OCO4)cc(OC)c1OC (centres undefined)
active: [5] -24.2% | [7] -27.6% | [8] -6.37% | [12] -2.88% | [14] -6.88% | [15] 4.34% | [16] -13% | [17] 5.43%
inactive: [1] 15.2% | [2] 28.4% | [3] 27.7% | [4] 28.5% | [6] 19.1% | [9] 27.2% | [10] 36.7% | [11] 10.6% | [13] 18.8%

COC(=O)c1ccc2c(c1)[n+](=O)c(C(C)=O)c(C(F)(F)F)n2[O-]
active: [1] -48% | [2] 9.07% | [3] -12.9% | [4] -42% | [5] -31.4% | [6] -78.3% | [7] -92.8% | [8] -19.4% | [9] -40.7% | [10] -73.6% | [11] -19.6% | [12] 0.455% | [14] -50.3% | [15] -98% | [16] -86.9% | [17] -93.5%
inactive: [13] 18.1%

O=C1CC(=O)OC(c2ccc([N+](=O)[O-])cc2)O1
inactive: [1] 14.1% | [2] 11.6% | [4] 24.6% | [5] 89.6% | [8] 13.1% | [10] 17.9% | [11] 51.4%
active: [3] -3.68% | [6] -59.6% | [7] -60.6% | [9] -44.3% | [12] -27.9% | [13] -42.8% | [14] 7.35% | [15] -68.8% | [16] 7.55% | [17] -75.3%

COc1cc(-c2n/c(=C\c3c(O)[nH]c4ccc(Cl)cc34)cc3c2=Nc2ccccc2-3)ccc1F
inactive: [3] 74% | [8] 14.8% | [9] 47% | [10] 56% | [11] 85.9% | [12] 21.3% | [16] 71.6%
active: [18] 7.25% | [4] -56.9% | [5] -14.7% | [6] -18% | [7] -14.6% | [14] -54.2% | [15] -45.8% | [17] 4.87%

COc1c(Cl)c2c(c(OC)c1OC)-c1ccc(SC)c(=O)cc1[C@@H](NC(=O)OCC(F)(F)F)CC2
inactive: [2] 20% | [3] 35% | [4] 39.6% | [5] 48.2% | [6] 13.5% | [8] 12.1% | [9] 14.6% | [10] 43.1% | [13] 21.9% | [14] 14.8% | [16] 21.6% | [17] 10.4%
active: [1] 2.59% | [7] -14.2% | [11] 5.25% | [12] -36.9% | [15] 1.82%

O=C(N/N=C/c1ccc(Oc2ccccc2)cc1)c1cnn2c1NC(c1ccccc1)C2 (centres undefined)
active: [7] -32.6% | [12] 4.46%
inactive: [1] 75.7% | [2] 52.1% | [3] 78% | [4] 26.6% | [5] 48.5% | [6] 59.3% | [8] 32.3% | [9] 68.7% | [10] 43% | [11] 81.1% | [13] 42.1% | [14] 17.7% | [15] 32.2% | [16] 71.8% | [17] 44.7%

Cc1nc2sccn2c1-c1nc2sccn2c1/C=C1/C(=O)Nc2ccccc21
active: [6] -15.5% | [7] -30.9% | [12] -63.8% | [13] 9.78%
inactive: [1] 20.1% | [2] 52.1% | [3] 41.8% | [4] 63.6% | [5] 31.2% | [8] 31.8% | [9] 47.9% | [10] 27.6% | [11] 36% | [14] 10.6% | [15] 24.1% | [16] 66.8% | [17] 12.5%

N=C1C(c2nc3ccccc3s2)=C(O)CN1c1cc(Cl)cc(Cl)c1
inactive: [2] 67.2% | [3] 87% | [4] 131% | [5] 99.4% | [6] 52.5% | [7] 87.2% | [8] 52.7% | [9] 78.9% | [10] 97% | [12] 41.6% | [13] 54.8% | [14] 148% | [15] 46.5% | [16] 85.8%
active: [18] 7.21%

N#Cc1c(NC(=O)NCc2ccccc2)sc2c1CCCC2
inactive: [1] 17.7% | [2] 26.8% | [3] 46% | [4] 48.4% | [5] 35.1% | [6] 28.8% | [9] 11.1% | [10] 40% | [11] 24.1% | [13] 24% | [14] 19.5% | [15] 12.2% | [16] 22.4% | [17] 20.5%
active: [7] -15.7% | [8] 9.64% | [12] -35.3%

COc1cc(/C=C/C(=O)c2nc3cc(F)ccc3nc2C)cc(OC)c1OC
inactive: [2] 36% | [3] 89.7% | [4] 77.8% | [5] 113% | [6] 34.8% | [7] 55.3% | [8] 61.4% | [9] 41.3% | [10] 48% | [11] 112% | [12] 75% | [13] 29.9% | [14] 34.1% | [15] 44.5% | [17] 36.2%
active: [1] -4.08% | [16] -4.35%

C[C@H]1[C@H]2[C@H]3CC[C@@H]4[C@@]5(C)CC[C@H](O)C(C)(C)[C@@H]5CC[C@@]4(C)[C@]3(C)CC[C@]23CO[C@]1(C)[C@@H](C(=O)/C=C\c1ccco1)C3
inactive: [1] 106% | [2] 99.3% | [3] 102% | [4] 111% | [5] 103% | [6] 108% | [7] 103% | [8] 95.8% | [9] 95.3% | [10] 84.8% | [11] 105% | [12] 17.8% | [13] 97.1% | [14] 101% | [15] 100% | [16] 104% | [17] 100%

Cc1c(C)c([N+](=O)[O-])c(C)c([N+](=O)[O-])c1C
inactive: [1] 102% | [2] 104% | [3] 104% | [4] 99.5% | [5] 114% | [6] 104% | [7] 109% | [8] 102% | [9] 108% | [10] 113% | [11] 95.8% | [12] 115% | [13] 109% | [14] 97.3% | [15] 105% | [16] 112%

Cc1nn(-c2ccccc2)c(Cl)c1/C=N\N=c1/sc2ccccc2n1C
inactive: [1] 78.6% | [2] 98.2% | [3] 92.6% | [4] 117% | [5] 94.7% | [6] 96.2% | [7] 111% | [8] 104% | [9] 104% | [10] 93.7% | [11] 92.8% | [12] 102% | [13] 101% | [14] 97% | [15] 84.5% | [16] 101% | [17] 106%

Cc1nc2sccn2c1-c1cn2ccsc2n1
inactive: [1] 65% | [2] 96% | [3] 87.7% | [4] 70.8% | [5] 94.9% | [6] 14.3% | [7] 85.8% | [8] 87% | [9] 98% | [11] 80.2% | [12] 95.9% | [13] 96.9% | [15] 88.3% | [16] 50.2%
active: [10] -4.14% | [14] -39.1%

COc1ccc(-c2nc3sccn3c2/C=C/C(=O)c2ccc3c(c2)OCO3)cc1
inactive: [1] 10.5% | [2] 80.9% | [3] 108% | [4] 46.1% | [5] 170% | [6] 85.1% | [7] 84.8% | [8] 96.9% | [9] 75.7% | [10] 83.9% | [11] 81.8% | [12] 57.6% | [13] 56% | [15] 58.4% | [16] 95.5% | [17] 54.2%
active: [14] -7.62%

N#Cc1c(-c2ccccc2)nc2c(c(-c3ccccc3)nn2-c2ccccc2)c1-c1ccc(O)cc1
inactive: [1] 12.9% | [2] 56% | [3] 81.2% | [4] 72.2% | [5] 71.1% | [6] 72% | [7] 54.2% | [8] 15.9% | [9] 70.5% | [10] 35.3% | [11] 59.7% | [12] 51.5% | [13] 16.5% | [14] 14.8% | [15] 34.8% | [16] 72% | [17] 47.1%

C#Cc1cccc(NC(=O)c2cccc(NC(=O)CCl)c2)c1
active: [1] -3.03% [8.25 µM] | [2] -28.3% [8.25 µM] | [3] 8.37% [8.25 µM] | [4] -38.1% [8.25 µM] | [6] -53.5% [8.25 µM] | [7] -71.3% [8.25 µM] | [9] -11.5% [8.25 µM] | [11] -43.5% [8.25 µM] | [12] -13.2% [8.25 µM] | [13] -74.2% [8.25 µM] | [14] 3.07% [8.25 µM] | [15] -20.3% [8.25 µM]
inactive: [5] 56.4% [8.25 µM] | [8] 31.8% [8.25 µM] | [10] 25% [8.25 µM] | [16] 74.3% [8.25 µM] | [17] 16.8% [8.25 µM]

Cc1ccc(-c2nc3ccccn3c2/C=C2/C(=O)Nc3cc(Cl)ccc32)cc1
inactive: [1] 93.6% | [2] 91.7% | [3] 101% | [4] 74.7% | [5] 94.4% | [6] 81.3% | [7] 93.7% | [8] 101% | [9] 27% | [10] 74.6% | [11] 70.9% | [13] 49% | [14] 33.5% | [15] 26.5% | [16] 92.2%
active: [12] -12.7%
